Data on 29 compounds can be found in PubChem BioAssay AID623868 (Vanderbilt High Throughput Screening Facility, 2012).

Among all 2,100 compounds or so, about 760 (36%) were called active. Not all results are given here. Unmarked numbers belong to inactive results.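 How the source made its calls: active means thallium-flux fluorescence traces judged by eye to show enhanced or reduced glutamate response, manual score 1 or -1, so both directions (some results past the limit were not filed as active); inactive means the rest, including fluorescent or raised-baseline compounds.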

This assay in a line: non-GIRK thallium flux modulation in mGlu8 cells, confirmation, counter-screen for GIRK activator project, cell-based, HEK-293 rmGlu8, no GIRK (AID 623868).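 Further: extra codes mark interference with 3 for fluorescent and 4 for baseline rise.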 To be noted: thallium flux fluorescence, at 10 µM, actives lie on both sides, codes: 1 enhancer, -1 blocker, 0 none, thallium stimulus containing EC20 glutamate. On the technique in general: A counterscreen serves to expose hits that act by an unwanted route or on another target.
Turning to `CC(=O)Nc1ccc(S(=O)(=O)NC(C(=O)O)C2=CCC=CC2)cc1` (centres undefined), the manual score was 0.

As to `CCOC(=O)c1c2n(c3c(NCc4ccccc4)ncnc13)CCCC2`, the manual score was -1 (active).

For the compound `O=C(Nc1nnc(-c2ccc(Cl)cc2)o1)c1nc2ccccc2s1`, the manual score was 1 (active).

On to `CC(C)C(=O)OCC(=O)Nc1ccc(N=Nc2ccccc2)cc1`, for which the manual score is 0.

`CSc1nc2ccccc2cc1/C=C(\C#N)c1cccc(C)c1`: the manual score was 0.

With `Cc1nc2ccc(NS(=O)(=O)c3ccc4c(c3)OCCO4)cc2s1`, the manual score was 0.

`COc1cccc(NC(=O)Nc2cccs2)c1`: the manual score is 0.

`CSc1nc(-c2ccccc2)[nH]c(=S)c1C(C)=O`: the manual score was 1 (active).

Consider `CN(C)CCNc1nc2c(c(=O)[nH]c(=O)n2C)n1CCCc1ccccc1`, for which the manual score is 0.

`CCSc1nnc(NC(=O)c2nn(C(C)C)c(=O)c3ccccc23)s1`: the manual score was -0.5.

For the compound `Oc1[nH]c2ccccc2c1N=Nc1nc2ccccc2s1`, the manual score is 1 (active).

In the case of `CCN(CC)C(=S)NC(=O)c1ccc(Cl)cc1Cl`, the manual score is 1 (active).

Turning to `Cc1ccc(C)c(C(=O)c2c(C)nc3sccn23)c1`, the manual score was 0.

As to `Cc1noc(C)c1S(=O)(=O)N1CCC(Cc2ccccc2)CC1`, the manual score was 0.

In the case of `CCC(C)(C)NC(=O)C(c1ccc(F)cc1)N(Cc1ccco1)C(=O)c1cnccn1` (centres undefined), the manual score is 0.

With `Cc1ccc(N2CC(C(=O)Oc3cccc(N4C(=O)CCC4=O)c3)CC2=O)cc1` (centres undefined), the manual score is 0.

As for `CCCn1c(=N)n(CC(O)COc2cccc(C)c2)c2ccccc21` (centres undefined), the manual score was 0.

`CCOc1ccccc1N1CCN(C(=S)NC(=O)C23CC4CC(CC(C4)C2)C3)CC1`: the manual score was 0.5.

Turning to `CCOc1ccc(NC(=O)Nc2cc(C)ccc2OC)cc1`, the manual score is 0.

On to `COc1ccc(-c2nnc(NC(=O)c3ccc(S(=O)(=O)N4CCc5ccccc5C4)cc3)o2)cc1`, for which the manual score is 1 (active).

Regarding `O=C(Nc1nnc(SCc2ccc(F)cc2)s1)C1CC(=O)N(c2ccc3c(c2)OCCO3)C1` (centres undefined), the manual score is 0.

With `CC(=O)Oc1ccc(N(C(C)=O)S(=O)(=O)c2cccs2)c2ccccc12`, the manual score was 0.

Take `Cc1oc(-c2ccccc2)nc1CS(=O)CC(=O)O` (centres undefined): the manual score is 1 (active).

Take `CS(=O)(=O)c1ccc2nc(NC(=O)Nc3ccc(Cl)c(Cl)c3)sc2c1`: the manual score was 0.

For `CCOc1cccc(C(=O)NC(=S)Nc2ccccc2)c1`, the manual score was 0.

For the compound `c1ccc2c(N3CCCCCC3)nc(-c3ccncc3)nc2c1`, the manual score was 0.

For `COc1ccc(NC2=Nc3cccc4cccc2c34)cc1OC`, the manual score was 0.

As to `O=C1c2ccccc2NC(c2ccc(-c3ccc(Br)cc3)o2)N1O` (centres undefined), the manual score was 1 (active).

As for `O=c1c2ccccc2nc(-c2cccc(Cl)c2)n1O`, the manual score was 1 (active).
